# Assay results as given in PubChem BioAssay AID1159580 (chemical genetic matrix, 2015).
# “And” between values parts separate entries of the source, which are not always exact repeats. Identical values can stand only once. About 2,000 (36%) of roughly 5,500 compounds were called active. About 18% were inconclusive and are not listed. Some of the results follow. A number with no mark means an inactive call. Cut-off read from the data, not from the text of the source: active = normalized growth mostly below about 0.91 (no sharp cut-off); inconclusive = no clear call, values can overlap the other calls; inactive = mostly above about 0.92.
# Assay: chemical genetic growth profiling, strain panel (AID 1159580);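 note: tested at 20 µM; growth read once vehicle control cultures reached saturation at 30 °C; 1 = growth at the plate median or of vehicle wells; lower values mean less growth of the strain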
# Settings: S. cerevisiae deletion strains, growth OD
structure (smiles),measurement,setting,value
CC(C)c1c(O)ccc2c1CCC1[C@@](C)(CO)CCC[C@]21C (stereo partly specified),normalized growth,"locus YAL013W, strain DEP1, hits give low values",0.978
same,normalized growth,"locus YAL021C, strain ccr4, hits give low values",1.01
same,normalized growth,"locus YAL026C, strain drs2, hits give low values",1.01
same,normalized growth,"locus YAL030W, strain snc1, hits give low values",1.01
same,normalized growth,"locus YBL061C, strain skt5, hits give low values",1.01
same,normalized growth,"locus YBR009C, strain hhf1, hits give low values",1.04
same,normalized growth,"locus YBR021W, strain FUR4, hits give low values",0.945
same,normalized growth,"locus YBR023C, strain chs3, hits give low values",1.03
same,normalized growth,"locus YBR171W, strain sec66, hits give low values",1.02
same,normalized growth,"locus YBR229C, strain ROT2, hits give low values",0.958
same,normalized growth,"locus YBR231C, strain swc5, hits give low values",1.02
same,normalized growth,"locus YBR279W, strain paf1, hits give low values",1.02
same,normalized growth,"locus YCL011C, strain gbp2, hits give low values",1.02
same,normalized growth,"locus YCL016C, strain dcc1, hits give low values",1.02
same,normalized growth,"locus YCL029C, strain bik1, hits give low values",0.941
same,normalized growth,"locus YCL069W, strain vba3, hits give low values",1.02
same,normalized growth,"locus YCR088W, strain abp1, hits give low values",1.02
same,normalized growth,"locus YDL005C, strain med2, hits give low values",1.02
same,normalized growth,"locus YDL035C, strain GPR1, hits give low values",0.964
same,normalized growth,"locus YDL040C, strain nat1, hits give low values",1.01
same,normalized growth,"locus YDL074C, strain BRE1, hits give low values",0.834
same,normalized growth,"locus YDL101C, strain DUN1, hits give low values",0.947
same,normalized growth,"locus YDL134C, strain PPH21, hits give low values",0.911
same,normalized growth,"locus YDL185W, strain tfp1, hits give low values",0.975
same,normalized growth,"locus YDL192W, strain arf1, hits give low values",0.92
same,normalized growth,"locus YDR001C, strain nth1, hits give low values",1.01
same,normalized growth,"locus YDR069C, strain doa4, hits give low values",1
same,normalized growth,"locus YDR101C, strain arx1, hits give low values",0.967
same,normalized growth,"locus YDR137W, strain rgp1, hits give low values",0.885
same,normalized growth,"locus YDR150W, strain NUM1, hits give low values",0.983
same,normalized growth,"locus YDR159W, strain sac3, hits give low values",1.02
same,normalized growth,"locus YDR162C, strain NBP2, hits give low values",0.79 (active)
same,normalized growth,"locus YDR195W, strain ref2",1.05
same,normalized growth,"locus YDR297W, strain sur2, hits give low values",1.02
same,normalized growth,"locus YDR318W, strain mcm21, hits give low values",0.911 (active)
same,normalized growth,"locus YDR334W, strain swr1, hits give low values",1.03
same,normalized growth,"locus YDR335W, strain msn5, hits give low values",1.03
same,normalized growth,"locus YDR388W, hits give low values",0.957
same,normalized growth,"locus YDR392W, strain spt3, hits give low values",0.991
same,normalized growth,"locus YDR502C, strain sam2, hits give low values",0.898 (active)
same,normalized growth,"locus YEL003W, strain gim4, hits give low values",1.01
same,normalized growth,"locus YEL037C, strain rad23, hits give low values",1.02
same,normalized growth,"locus YEL061C, strain CIN8 (second series), hits give low values",1.03
same,normalized growth,"locus YEL061C, strain CIN8, hits give low values",0.971
same,normalized growth,"locus YER015W, strain faa2, hits give low values",1.02
same,normalized growth,"locus YER016W, strain bim1, hits give low values",1.01
same,normalized growth,"locus YER110C, hits give low values",0.971
same,normalized growth,"locus YER111C, strain swi4, hits give low values",1.04
same,normalized growth,"locus YER155C, strain BEM2 (second series), hits give low values",1.03
same,normalized growth,"locus YER155C, strain BEM2, hits give low values",0.966
same,normalized growth,"locus YER167W, strain BCK2, hits give low values",0.949
same,normalized growth,"locus YFR010W, strain ubp6, hits give low values",1.03
same,normalized growth,"locus YGL078C, strain dbp3, hits give low values",0.961
same,normalized growth,"locus YGL086W, strain mad1, hits give low values",0.898 (active)
same,normalized growth,"locus YGL167C, strain pmr1, hits give low values",1.01
same,normalized growth,"locus YGL173C, strain kem1, hits give low values",1.02
same,normalized growth,"locus YGL227W, strain vid30, hits give low values",1.02
same,normalized growth,"locus YGL240W, strain doc1, hits give low values",1.01
same,normalized growth,"locus YGL248W, strain PDE1, hits give low values",0.924
same,normalized growth,"locus YGL253W, strain hxk2, hits give low values",1.01
same,normalized growth,"locus YGR078C, strain PAC10, hits give low values",0.889
same,normalized growth,"locus YGR135W, strain pre9, hits give low values",0.93
same,normalized growth,"locus YGR252W, strain gcn5, hits give low values",0.88
same,normalized growth,"locus YHR013C, strain ard1, hits give low values",1.03
same,normalized growth,"locus YHR027C, strain rpn1, hits give low values",1.03
same,normalized growth,"locus YHR030C, strain SLT2, hits give low values",1.04
same,normalized growth,"locus YHR079C, strain IRE1 (second series), hits give low values",0.96
same,normalized growth,"locus YHR079C, strain IRE1, hits give low values",1.07
same,normalized growth,"locus YHR094C, strain hxt1, hits give low values",0.958
same,normalized growth,"locus YHR129C, strain ARP1, hits give low values",0.949
same,normalized growth,"locus YHR142W, strain chs7, hits give low values",1.01
same,normalized growth,"locus YHR200W, strain rpn10, hits give low values",0.931
same,normalized growth,"locus YIL066C, strain RNR3, hits give low values",0.94
same,normalized growth,"locus YIL073C, strain SPO22, hits give low values",0.871
same,normalized growth,"locus YIL125W, strain kgd1, hits give low values",0.973
same,normalized growth,"locus YIR030C, strain dcg1, hits give low values",0.954
same,normalized growth,"locus YJL092W, strain hpr5, hits give low values",1.01
same,normalized growth,"locus YJL095W, strain BCK1 (second series), hits give low values",1
same,normalized growth,"locus YJL095W, strain BCK1, hits give low values",0.811 and 1.03
same,normalized growth,"locus YJL115W, strain asf1, hits give low values",1.03
same,normalized growth,"locus YJL129C, strain trk1, hits give low values",0.961
same,normalized growth,"locus YJL134W, strain LCB3, hits give low values",0.973
same,normalized growth,"locus YJL154C, strain vps35, hits give low values",1.01
same,normalized growth,"locus YJL164C, strain tpk1, hits give low values",1.02
same,normalized growth,"locus YJL166W, strain qcr8, hits give low values",1.01
same,normalized growth,"locus YJL168C, strain set2, hits give low values",0.957
same,normalized growth,"locus YJL187C, strain SWE1 (second series), hits give low values",0.918
same,normalized growth,"locus YJR066W, strain TOR1, hits give low values",1.01
same,normalized growth,"locus YKL009W, strain mrt4, hits give low values",0.91
same,normalized growth,"locus YKL068W, hits give low values",0.965
same,normalized growth,"locus YKL085W, strain MDH1 (second series), hits give low values",0.961
same,normalized growth,"locus YKL085W, strain MDH1, hits give low values",0.961
same,normalized growth,"locus YKL160W, strain elf1, hits give low values",1.02
same,normalized growth,"locus YKL190W, strain CNB1, hits give low values",0.979
same,normalized growth,"locus YKR001C, strain vps1, hits give low values",0.895 (active)
same,normalized growth,"locus YKR026C, strain gcn3, hits give low values",1.02
same,normalized growth,"locus YKR091W, strain srl3, hits give low values",1.01
same,normalized growth,"locus YLL001W, strain dnm1, hits give low values",1.01
same,normalized growth,"locus YLL026W, hits give low values",1.01
same,normalized growth,"locus YLL041C, strain sdh2, hits give low values",1.03
same,normalized growth,"locus YLR027C, strain aat2, hits give low values",0.999
same,normalized growth,"locus YLR039C, strain RIC1, hits give low values",0.443 (active)
same,normalized growth,"locus YLR058C, strain SHM2, hits give low values",0.944
same,normalized growth,"locus YLR102C, strain apc9, hits give low values",0.959
same,normalized growth,"locus YLR113W, strain HOG1, hits give low values",0.996
same,normalized growth,"locus YLR221C, strain rsa3, hits give low values",1.01
same,normalized growth,"locus YLR258W, strain gsy2, hits give low values",1.03
same,normalized growth,"locus YLR262C, strain YPT6 (second series), hits give low values",0.842 (active)
same,normalized growth,"locus YLR262C, strain YPT6, hits give low values",0.397 (active)
same,normalized growth,"locus YLR268W, strain sec22, hits give low values",0.926
same,normalized growth,"locus YLR320W, strain mms22, hits give low values",1.01
same,normalized growth,"locus YLR330W, strain CHS5, hits give low values",0.951
same,normalized growth,"locus YLR342W, strain FKS1, hits give low values",1.01
same,normalized growth,"locus YLR357W, strain rsc2, hits give low values",1.08
same,normalized growth,"locus YLR370C, strain arc18, hits give low values",1.03
same,normalized growth,"locus YLR371W, strain rom2, hits give low values",0.97
same,normalized growth,"locus YLR384C, strain iki3, hits give low values",1.03
same,normalized growth,"locus YLR418C, strain cdc73, hits give low values",0.725 (active)
same,normalized growth,"locus YML016C, strain PPZ1, hits give low values",0.97
same,normalized growth,"locus YML032C, strain rad52, hits give low values",0.909
same,normalized growth,"locus YML120C, strain ndi1, hits give low values",1.02
same,normalized growth,"locus YML124C, strain tub3, hits give low values",0.959
same,normalized growth,"locus YMR058W, strain fet3, hits give low values",1.02
same,normalized growth,"locus YMR078C, strain ctf18, hits give low values",0.928
same,normalized growth,"locus YMR125W, strain sto1, hits give low values",1.03
same,normalized growth,"locus YMR129W, hits give low values",1.02
same,normalized growth,"locus YMR205C, strain PFK2, hits give low values",1.01
same,normalized growth,"locus YMR223W, strain ubp8, hits give low values",0.914
same,normalized growth,"locus YMR231W, strain pep5, hits give low values",1.04
same,normalized growth,"locus YMR307W, strain GAS1, hits give low values",0.7
same,normalized growth,"locus YNL067W, strain RPL9B, hits give low values",0.939
same,normalized growth,"locus YNL071W, strain lat1, hits give low values",1.02
same,normalized growth,"locus YNL183C, strain NPR1, hits give low values",0.994
same,normalized growth,"locus YNL209W, strain ssb2, hits give low values",1.02
same,normalized growth,"locus YNL233W, strain BNI4, hits give low values",0.885
same,normalized growth,"locus YNL248C, strain rpa49, hits give low values",1.04
same,normalized growth,"locus YNL250W, strain rad50, hits give low values",0.965
same,normalized growth,"locus YNL271C, strain bni1, hits give low values",0.961
same,normalized growth,"locus YNL298W, strain CLA4, hits give low values",0.951
same,normalized growth,"locus YNL307C, strain MCK1, hits give low values",0.885 (active)
same,normalized growth,"locus YNL322C, strain KRE1 (second series), hits give low values",1.03
same,normalized growth,"locus YNR049C, strain mso1, hits give low values",1.01
same,normalized growth,"locus YNR052C, strain pop2, hits give low values",0.92
same,normalized growth,"locus YOL012C, strain htz1",1.16
same,normalized growth,"locus YOL147C, strain pex11, hits give low values",0.942
same,normalized growth,"locus YOR001W, strain rrp6, hits give low values",1.02
same,normalized growth,"locus YOR061W, strain CKA2, hits give low values",0.964
same,normalized growth,"locus YOR069W, strain VPS5, hits give low values",0.965
same,normalized growth,"locus YOR070C, strain gyp1, hits give low values",1.01
same,normalized growth,"locus YOR080W, strain dia2, hits give low values",1.02
same,normalized growth,"locus YOR083W, strain WHI5, hits give low values",1.02
same,normalized growth,"locus YOR106W, strain vam3, hits give low values",1.04
same,normalized growth,"locus YOR136W, strain idh2, hits give low values",0.966
same,normalized growth,"locus YOR144C, strain elg1, hits give low values",0.961
same,normalized growth,"locus YOR184W, strain ser1, hits give low values",0.778 (active)
same,normalized growth,"locus YOR231W, strain MKK1, hits give low values",1.03
same,normalized growth,"locus YOR265W, strain rbl2, hits give low values",1
same,normalized growth,"locus YOR270C, strain vph1, hits give low values",1.01
same,normalized growth,"locus YOR290C, strain snf2, hits give low values",1.04
same,normalized growth,"locus YOR316C, strain cot1, hits give low values",0.956
same,normalized growth,"locus YPL051W, strain arl3, hits give low values",1.02
same,normalized growth,"locus YPL055C, strain LGE1, hits give low values",0.887
same,normalized growth,"locus YPL078C, strain atp4, hits give low values",1.04
same,normalized growth,"locus YPL106C, strain sse1, hits give low values",1.07
same,normalized growth,"locus YPL240C, strain hsp82, hits give low values",1.01
same,normalized growth,"locus YPL256C, strain CLN2, hits give low values",1.08
same,normalized growth,"locus YPR119W, strain clb2, hits give low values",0.948
same,normalized growth,"locus YPR141C, strain kar3, hits give low values",0.955
same,normalized growth,"locus YPR163C, strain tif3, hits give low values",0.883 (active)
same,normalized growth,"locus YPR167C, strain met16, hits give low values",0.953
same,normalized growth,"strain wtn01, hits give low values",0.945
